Compound activity (PubChem)
FLuc counter: inhibits or activates purified firefly luciferase, miR-21 counter-screen | AID 588342 | Potency, µM (series often up to 57.5 µM), most hits filed as inhibitors | purified FLuc, Km substrates, luminescence inhibition | 360,000 compounds, 6.9% hits; also: nearly all actives have a fitted effect of over 55% in size
Target sequence (P08659 whole entry, looked up): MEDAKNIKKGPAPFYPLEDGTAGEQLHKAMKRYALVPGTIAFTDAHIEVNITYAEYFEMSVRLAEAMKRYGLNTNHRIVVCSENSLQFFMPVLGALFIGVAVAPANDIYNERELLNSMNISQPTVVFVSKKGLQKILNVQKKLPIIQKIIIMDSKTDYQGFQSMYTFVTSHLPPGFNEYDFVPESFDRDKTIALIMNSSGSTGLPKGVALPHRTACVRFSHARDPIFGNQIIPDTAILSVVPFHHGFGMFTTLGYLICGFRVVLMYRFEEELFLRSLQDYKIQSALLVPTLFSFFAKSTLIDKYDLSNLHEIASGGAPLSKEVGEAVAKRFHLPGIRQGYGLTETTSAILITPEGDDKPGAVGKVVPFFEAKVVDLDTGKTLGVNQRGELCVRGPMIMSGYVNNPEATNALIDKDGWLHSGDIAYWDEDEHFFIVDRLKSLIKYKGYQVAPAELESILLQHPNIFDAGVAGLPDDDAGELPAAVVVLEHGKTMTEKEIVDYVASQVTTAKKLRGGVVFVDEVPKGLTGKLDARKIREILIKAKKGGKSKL
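Purified P. pyralis luciferase (10nM final) with 10uM D-luciferin and 10uM ATP (Km levels) in 50mM Tris acetate pH 7.5, 10mM Mg acetate, 0.01% Tween-20, 0.05% BSA; qHTS 6-point titration, ~60 µM downward; luminescence read.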
ELG1 genotoxic: genotoxicity induction in ELG1-luciferase HEK293T cells; Potency, µM (highest dose often 46 µM), hits mostly activators; HEK293T ELG1-luciferase reporter, luminescence, 16 h; 330,000 compounds, 1.3% hits; AID 504466; also: nearly all actives have a fitted effect of over 60% in size
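Reporter readout depends on ELG1 protein level, which increases with genetic stress. After 16 hr compound exposure at 37 °C, luciferase activity was quantified using ONE-Glo.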
Rab9 prom act: activates the Rab9 promoter; Huh7 Rab9 promoter-luciferase reporter, luminescence, 24 h; Potency, µM (titrated, usually from 9.22 µM), usual class: activators; 320,000 compounds, 2.8% hits; AID 485297; also: nearly all actives have a fitted effect of over 60% in size
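Cells were plated at 1500 per well in reduced-serum medium with 10% FBS and left 2 h. Compound in DMSO was then added for 24 h at 37 °C. Reporter signal was read by luminescence after 10 min with luciferase detection reagent.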
ELG1 DNA repair: blocks ELG1-dependent DNA repair in HEK293T cells | 330,000 compounds, 2.3% hits | Potency, µM (series often up to 46.1 µM), usual class: inhibitors | HEK293T ELG1-luciferase reporter, luminescence, 16 h; DNA damage induced by 5-fluorouridine; also: nearly all actives have a fitted effect of over 55% in size
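5-Fluorouridine DNA damage + compound/DMSO, 2,000 cells/well, 16 h, 37 °C/5% CO2. ONE-Glo, 30 min RT, luminescence. Readout = decrease in reporter signal.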
SMN2 splice up: SMN2 splice variant enhancement; 210,000 compounds, 2.8% hits; HEK293 SMN2-luciferase splicing reporter, luminescence, 30-36 h; Potency, µM (series often up to 46.1 µM), hits mostly activators; AID 1458; also: nearly all actives have a fitted effect of over 55% in size
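HEK293 cells carry an SMN2 […]–luciferase reporter in which exon 7 inclusion puts luciferase in frame. Cells were plated 10-12 h before compound addition, then incubated 30-36 h at 37C. ONE-Glo luminescence was read; sodium butyrate at 4.5 mM final served as control.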
NPC1 prom act: NPC1 promoter activation; Potency, µM (highest dose often 9.22 µM), hits mostly activators; 320,000 compounds, 2.4% hits; Huh7 NPC1 promoter luciferase reporter, 24 h; also: nearly all actives have a fitted effect of over 60% in size
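NPC1 promoter–luciferase Huh7 cells; 24 h compound; luminescence.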
A number is an active result; . = inactive; ? = inconclusive; / = not tested or not shown. Sampled rows, rich in hits. Any-hit rate of the full collection: about 9.2%. Calls follow the shape of the dose curve; as a rule, active = well fitted curve in the direction sought with a large enough effect; inconclusive = small, poorly fitted or top-dose-only effect, or another doubt; inactive = no such curve, though single readings can be large; an effect the other way counts as inactive or inconclusive.

SMILES	FLuc counter	ELG1 genotoxic	Rab9 prom act	ELG1 DNA repair	SMN2 splice up	NPC1 prom act
O=C(COc1ccc(N2C(=O)c3ccccc3C2=O)cc1)c1ccccc1	.	.	.	.	.	.
COc1ccc(/C=N/Nc2nc(N3CCCCC3)nc(N3CCCCC3)n2)cc1[N+](=O)[O-]	.	.	.	?	.	.
CCOC(=O)c1ccccc1NC(=S)N1CCN(C(=O)c2ccco2)CC1	.	.	.	?	/	.
Cc1[nH]n(-c2ccccc2)c(=O)c1N=Nc1ccccc1O	8.5µM	.	.	?	/	.
COc1ccc(N/N=C(\C#N)C(N)=O)cc1	.	.	.	?	.	.
Cc1cc(C(=O)CSc2nncs2)c(C)n1-c1ccc2c(c1)OCO2	19µM	.	2.2µM	?	.	?
c1ccc2c(Nc3nnc(-c4ccncc4)s3)cccc2c1	5.4µM	.	?	?	?	?
Clc1ccc(-n2ncc3c(NCCCn4ccnc4)ncnc32)cc1	11µM	8.2µM	?	?	.	?
CC(=O)Nc1ccc(C(=O)Nc2nc(-c3ccccn3)cs2)cc1	?	.	.	?	.	.
COc1ccc(NS(=O)(=O)c2cc3c(cc2C)N(C(C)=O)CCO3)c(OC)c1	.	.	.	?	/	.
COc1ccccc1C(=O)NNC(=O)c1ccc2ccccc2c1	12µM	.	.	.	/	.
O=C(/C=C/c1ccccc1[N+](=O)[O-])c1ccc(F)cc1	13µM	?	.	?	.	.
O=C(O)c1ccc(-c2nnn(Cc3ccccc3F)n2)cc1	.	.	.	.	/	.
Cc1ccc(OCCCCNC(C)c2ccccc2)c(C)c1 (stereo not given)	.	.	.	.	/	.
CCCNC(=O)c1ccc(N2CCC3(CC2)CC(c2ccccc2)=NO3)c(NC(=O)c2ccco2)c1	.	.	.	5.8µM	/	.
COc1ccc(-c2cc3ncnc(Cl)c3s2)cc1	3.4µM	?	?	?	/	3.5µM
C/C(=N\NC(=O)c1c(Cl)cnn1C)c1cccnc1	?	.	.	?	/	.
Cc1ccccc1N=C1NC(=O)/C(=C/c2cccnc2)S1	.	.	.	21µM	/	.
CC(=O)N(c1ccccc1)c1nnc(-c2cnc(C)cn2)s1	?	9.2µM	3.2µM	?	/	1.6µM
C(=C/c1ccccc1)/c1ccccc1	/	/	/	/	.	/
Cc1ccc(CCNC(=O)C2CC(c3ccc(C(F)(F)F)cc3)=NO2)cc1 (stereo not given)	.	.	.	?	/	.
CC(C)(C)C(=O)Nc1ccc(C(=O)Nc2cccnc2)cc1	21µM	21µM	4µM	?	?	?
CCCOc1ccc(-c2cn3ccccc3n2)cc1[N+](=O)[O-]	1.69µM	?	2.24µM	?	1.58µM	3.16µM
CCc1ccccc1NC(=O)c1cc2sccc2n1C	?	.	?	.	.	.
COc1ccc(-n2c(C)cc(C3=NNC(=NC4CC4)SC3)c2C)cc1	5.4µM	?	.	?	4µM	.
SMILES	FLuc counter	ELG1 genotoxic	Rab9 prom act	ELG1 DNA repair	SMN2 splice up	NPC1 prom act
COc1ccc(CNS(=O)(=O)c2ccc(F)c(C(=O)Nc3ccccc3OC)c2)cc1	.	.	.	?	.	.
O=C(Nc1ccc(NC(=O)C2CC2)nc1)c1cccc(F)c1	?	.	4.5µM	?	/	?
N/C(=N\OC(=O)c1cccs1)c1ccc(Cl)cc1	4.8µM	?	?	?	/	.
c1ccc2c(COn3nnc4ccccc43)cccc2c1	11µM	8.9µM	2.5µM	?	/	?
Cc1cc(C)c2c(N)c(C(=O)N/N=C/c3cccnc3)sc2n1	?	.	?	?	/	?
Clc1ccc(-c2nc3ccccn3c2CN2CCOCC2)cc1	.	.	.	.	.	.
CCOC(=O)c1sc(NC(=O)CSc2nc3cccnc3n2C)nc1C	.	.	.	?	/	.
O=C(NNC(=O)c1cc(-c2ccc(Cl)c(Cl)c2)nc2ccccc12)Nc1ccccc1	6.7µM	.	.	.	.	.
